Measured values from PubChem BioAssay AID2098 (Broad Institute, 2009).
In all, about 300,000 compounds went through this assay and about 2,300 (0.77%) were called active.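 The calls were made as follows: active = more than half of replicate wells show activity change below -50%, luminescence cut by over half; inconclusive = some wells, but at most half, below -50%; inactive = no replicate well below -50%.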 Many of the other results were omitted from the sample, so actives are more common in it than they were.

experiment: blocking HSF1-driven luciferase expression – cell-based, NIH3T3, luminescence, primary screen (AID 2098); conditions: NIH3T3-HGL HSE-luciferase, MG132-induced, luminescence 8 h; hits give low values; screened at 7.5 µM (by protocol);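 also: luciferase reports HSF-1 transcriptional activity via heat shock element; 0% = median of DMSO wells and -100% = zero luminescence signal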

Activity change, negative = inhibition, inactive:
N/C(=N\OC(=O)CCC1CCCCC1)c1ccccn1 17.7%
COc1cccc(OC)c1C(=O)Nc1sc2c(c1C(N)=O)CCCC2 -3.68%
COc1ccc(OC)c(S(=O)(=O)N2CCCC(C(=O)N3CCC(C(N)=O)CC3)C2)c1 (configuration not stated) -0.699%
COc1ccc([C@@H]2[C@@H]3C(=O)N(C(C)(C)C)C(=O)[C@@H]3[C@]3(Cc4ccccc4)C(=O)N(c4cccc(Br)c4)C(=O)N23)cc1 -4.65%
COc1ccc(Cl)cc1C(=O)NNC(=S)NC1CCCC1 6.56%
COc1cc2c(cc1O)[C@H](Cc1ccc(Oc3cc(C[C@@H]4NCCc5cc(OC)c(O)cc54)ccc3O)cc1)NCC2 -2.77%
CC(C)c1ccc(NC(=O)C2CCCN(S(=O)(=O)c3cccnc3)C2)cc1 (configuration not stated) -2.05%
COc1ccc(/C=N/NC(=O)c2ccccc2)cc1OS(=O)(=O)c1ccccc1 4.64%
Cc1ccc(CNS(=O)(=O)CCNC(=O)c2ccccc2)cc1 -2.85%
Cc1cccc(C(=O)NCc2nnc(SC(C)C(=O)Nc3nnc(C)s3)n2C)c1 (configuration not stated) -1.96%
CCOC(=O)c1c(C)oc2cc(Sc3ccccc3)c(O)c(O)c12 13.1%
CCOC(=O)CSc1nnc(-c2ccncc2)o1 -9.32%
COc1ccccc1C(=O)NC(CCSC)C(=O)N1CCN(C/C=C/c2ccccc2)CC1 (configuration not stated) 6.22%
O=C(COc1ccccc1)Nc1cc2c3c(c1)CC(=O)N3CCC2 2.82%
COc1ccccc1CNC(=O)CSc1nc(=O)n(Cc2ccncc2)c2c1CCC2 -0.526%
COc1ccc(-c2ccc3nnc(SCC(=O)Nc4ccc(NC(C)=O)cc4)n3n2)cc1 -1.23%
O=C(CCCCCn1c(=S)[nH]c2cc3c(cc2c1=O)OCO3)N1CCN(c2ccc(F)cc2)CC1 0.967%
CCOC(=O)N1CCN(C(c2cccnc2)c2ccc3cccnc3c2O)CC1 (configuration not stated) 26.3%
CCC(=O)c1ccc(OCC(=O)OCC(=O)NC2CCCCCC2)cc1 -9.22%
O=C(OCC1OC(Oc2ccc(O)cc2)C(O)C(O)C1O)c1ccccc1 (configuration not stated) -1.79%
O=C(NC1CCCCC1)c1ccc(CNc2c(N3CCOCC3)c(=O)c2=O)cc1 -0.199%
CCCCn1c(N)c(N(CC)C(=O)c2ccc(N(C)S(=O)(=O)c3ccc(C)cc3)cc2)c(=O)[nH]c1=O -4.56%
CCOc1ccc(NCCC(=O)c2ccc3c(c2)OCO3)cc1 -1.61%
CCn1ccnc1CN(C)C(=O)c1cc(COc2ccc(-n3cncn3)cc2)on1 -9.56%
O=C(Nc1c(Br)cc2c(c1Br)Cc1ccccc1-2)C(F)(F)F -5.38%
O=C(COC(=O)c1ccccc1SCC(=O)N1CCCC1)Nc1ccccc1OC(F)F 7.03%
COC(=O)c1ccc(COC(=O)C2CCN(S(=O)(=O)c3c(Cl)cccc3Cl)CC2)o1 5.96%
Cc1ccc(C2(C)NC(=O)N(CC(=O)Nc3ccccc3C(=O)N3CCCCC3)C2=O)cc1 (configuration not stated) 10.1%
CCOc1ccc(NS(=O)(=O)c2ccc(C(=O)NCC(c3ccccc3OC)N3CCCC3)cc2)cc1 (configuration not stated) -3.53%
COc1ccc(/C=N/NC(=O)CNC(=O)c2ccc(S(=O)(=O)N3CCCC3)cc2)c(OC)c1 -4.96%
CCOc1ccc(OCc2ccc(C(=O)N(C)c3ccccc3)o2)cc1 9.19%
N#CCCN(C(=O)COC(=O)c1ccc(S(=O)(=O)N2CCCCCC2)cc1)c1ccccc1 0.525%
O=C(COC(=O)Cc1ccccc1F)NNC(=O)c1ccc(Cl)cc1 -1.7%
CCOc1ccc(NS(=O)(=O)c2ccc(C(=O)NC3CCN(Cc4ccccc4)CC3)cc2)cc1 -0.719%
Cn1c(=O)c2ccccc2n(CC(=O)Nc2ccc3c(c2)OCCO3)c1=O -3.8%
Cc1ccccc1N1CC(C(=O)Nc2ccc(S(=O)(=O)N3CCCC3)cc2)CC1=O (configuration not stated) -1.85%
O=C(c1ccc(NS(=O)(=O)c2ccc3[nH]c(=O)[nH]c3c2)cc1)N1CCCCC1 -2.36%
Cc1nc2ccccc2n1CC(O)c1ccccc1 (configuration not stated) -6.27%
Cc1cccc(C(=O)NNC(=O)c2cccc([N+](=O)[O-])c2)c1 -3.12%
CCOC(=O)c1c(C)[nH]c(C)c1S(=O)(=O)N(C)CC(=O)Nc1ccccc1C 4.41%
Cc1cccc(C(=O)Nc2ccccc2N2CCN(c3ccc(F)cc3)CC2)c1 -1.05%
O=C(Cc1ccc(Br)cc1)NCCc1ccccc1 3.74%
NS(=O)(=O)c1ccc(CNC(=O)c2cccc(Oc3ccccc3)c2)cc1 -1.65%
COc1ccc(Cl)cc1C=CC=NNC(=O)c1ccncc1 5.04%
COc1ccc(C(=O)NCC(c2ccco2)N2CCc3ccccc32)cc1OC (configuration not stated) 2.71%
Cc1ccc(S(=O)(=O)NC(C)C(=O)NCc2ccc(Cl)cc2)cc1 (configuration not stated) -3.78%

Activity change, negative = inhibition, active:
Cc1cccc(NC(=O)c2nc(S(=O)(=O)Cc3ccccc3)ncc2Cl)c1 -83.8%
COc1ccc(CCNCC(O)Cn2ccc3ccccc32)cc1OC (configuration not stated) -87.6%
Cc1ccc(C(=O)NN(CCC#N)C2=NS(=O)(=O)c3ccccc32)cc1 -53.5%
COc1ccc(C(=O)NC(=S)N2CCNC(=O)C2CC(=O)OC(C)C)cc1 (configuration not stated) -54.5%
Cc1cc(C(=O)COC(=O)C2CC2)c(C)n1-c1ccc(F)cc1 -71.9%
Cc1cc(C)c2oc(C(=O)Nc3ccc(S(=O)(=O)Nc4nccc(C)n4)cc3)cc(=O)c2c1 -70.7%
CCc1ccc(C(CNc2nc(C(F)(F)F)nc3ccccc23)N(C)C)cc1 (configuration not stated) -82%
COc1cc(SC)ccc1C(=O)Nc1nc(C)cs1 -63.8%
CCN1CCN(C(c2cccnc2)c2cc(Cl)c3cccnc3c2O)CC1 (configuration not stated) -81.5%
CC1(OC(=O)CCc2ccccc2)C(=O)C=C2C=C(c3ccc(C#N)cc3)N(CCc3ccccn3)C=C2C1=O (configuration not stated) -80.1%
Oc1ccc(Br)cc1/C=N/Nc1ccccn1 -72.1%
